From PubChem BioAssay (EPA / NIEHS)
Records with an inconclusive call do not appear. Calls of active or inactive are those of the source. Rule for the calls, unless noted: active = hit-call score of the fitted dose curve at least 0.9, where 1 is the maximum; inactive = score below 0.9.

How the values were obtained:
[1] = ACEA_ER_80hr: ACEA Biosciences xCELLigence Real-Time Cell Analysis on Estrogen Receptor Agonism for Proliferation (AID 2282667; active = hit-call score of the fitted dose curve at least 0.9, where 1 is the maximum); settings: T47D proliferation, impedance (xCELLigence), 80 h
Summary of the method: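 Real-time electrical impedance tracked growth of the human breast line T47D, with the 80 h post-dosing value used. Dosing spanned eight 1:4 steps down from a 100 uM final top concentration, run in duplicate.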

[2] = APR_HepG2_CellCycleArrest_24hr: Apredica 24-hour HepG2 Assay for Cell Cycle Arrest (AID 2282905); settings: imaging, actives raise or lower the signal;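 note: cell cycle arrest scored as ratio of 2N to 4N nuclear DNA content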
Summary of the method: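 HepG2 cells were exposed to compounds at 0.39–200 uM (ten concentrations, duplicate) in 0.5% v/v DMSO for 24 hr. After formaldehyde fixation and Triton permeabilization, Hoechst 33342-stained nuclei were imaged at 20x; DNA content was quantified, with bidirectional fitting against DMSO.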

[3] = APR_HepG2_CellLoss_24hr: Apredica 24-hour HepG2 Assay for Cell Loss (AID 2282908); settings: high-content imaging;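 for AC50: fit in both directions so a hit may be cell loss or gain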
Summary of the method: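 Compounds were tested at 0.39–200 uM in duplicate with 0.5% v/v DMSO final. Cells were then fixed in 3.7% formaldehyde, Hoechst 33342 nuclei were imaged at 20x by HCS, and cell number was fitted bidirectionally against DMSO.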

[4] = APR_HepG2_MicrotubuleCSK_24hr: Apredica 24-hour HepG2 Assay for Microtubule CSK Stabilty (AID 2282909); settings: HepG2 microtubule cytoskeleton imaging, actives raise or lower the signal
Summary of the method: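 HepG2 cells exposed 24 h to compounds at 0.39–200 uM (duplicate, 0.5% v/v DMSO final), then fixed, permeabilized and immunostained for alpha-tubulin with Hoechst 33342. Cytoskeleton imaged at 20x; bidirectional fit versus DMSO baseline.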

[5] = APR_HepG2_MitoticArrest_24hr: Apredica 24-hour HepG2 Assay for Mitotic Arrest (AID 2282910); settings: high-content imaging, actives raise or lower the signal
Summary of the method: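 Compounds are dosed onto HepG2 cells across ten concentrations up to 200 uM for 24 hr. Cells are then fixed in 3.7% formaldehyde, permeabilised, and labelled for phospho-histone H3 and nuclei; images are scored by cell cycle analysis and fitted bidirectionally relative to DMSO.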

[6] = APR_HepG2_MitoMembPot_24hr: Apredica 24-hour HepG2 Assay for Mitochondrial Membrane Potential (AID 2282911); settings: imaging, actives raise or lower the signal
Summary of the method: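 Cells are dosed for 24 hr across 0.39 to 200 uM with solvent held at 0.5% DMSO. They are then stained with 250 nM MitoTracker Red CMXRos for 30 min, fixed in 3.7% formaldehyde and imaged.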

[7] = APR_HepG2_p53Act_24hr: Apredica 24-hour HepG2 Assay for p53 Activation (AID 2282913); settings: high-content imaging, actives raise or lower the signal;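 note: p53 protein immunofluorescence averaged per cell in HepG2 with Hoechst nuclei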
Summary of the method: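 Human HepG2 liver cells; 24 hr cpd treatment, 0.39–200 uM, 0.5% DMSO final. Fixed in 3.7% formaldehyde, permeabilized with 0.5% Triton X-100, stained with anti-p53/Cy5 plus Hoechst 33342. Six images per well at 20x; gain or loss vs DMSO.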

[8] = APR_HepG2_CellCycleArrest_72hr: Apredica 72-hour HepG2 Assay for Cell Cycle Arrest (AID 2282914); settings: high-content imaging, actives raise or lower the signal
Summary of the method: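 Read-out is Hoechst-stained nuclear DNA content measured by automated fluorescence imaging (20x, six images per well), fitted in both directions relative to DMSO. Human HepG2 liver cells received 0.39–200 uM compound for 72 hr at 0.5% v/v DMSO.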

[9] = APR_HepG2_CellLoss_72hr: Apredica 72-hour HepG2 Assay for Cell Loss (AID 2282915); settings: high-content imaging
Summary of the method: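 Cell number comes from Hoechst 33342-labelled nuclei, imaged at 20x after 3.7% formaldehyde fixation. Dosing was 0.39–200 uM, ten concentrations in duplicate, 0.5% DMSO final, for 72 h. Bidirectional fit relative to DMSO baseline.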

[10] = APR_HepG2_P-H2AX_72hr: Apredica 72-hour HepG2 Assay for H2AX Phosphorylation (AID 2282916); settings: imaging, actives raise or lower the signal;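 note: phospho-histone H2A.x immunostain intensity per cell marking DNA damage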
Summary of the method: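 HepG2 human liver cells were exposed for 72 hr to compounds at 0.39–200 uM (10 concentrations, duplicate per plate) in 0.5% v/v DMSO. Fixed, permeabilized cells were immunolabeled for phospho-histone H2A.x with Hoechst 33342 and imaged by HCS fluorescence; bidirectional fit versus DMSO.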

[11] = APR_HepG2_MitoMembPot_72hr: Apredica 72-hour HepG2 Assay for Mitochondrial Membrane Potential (AID 2282917); settings: imaging, actives raise or lower the signal
Summary of the method: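 Membrane potential read by MitoTracker Red CMXRos (250 nM, 30 min, pre-fixation) fluorescence imaging of HepG2 after 72 hr exposure. Ten concentrations, 0.39–200 uM, duplicate wells, 0.5% DMSO; fitted in both directions against DMSO baseline.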

[12] = APR_HepG2_MicrotubuleCSK_72hr: Apredica 72-hour HepG2 Assay for Microtubule CSK Stabilty (AID 2282919); settings: HepG2 microtubule cytoskeleton, high-content imaging, actives raise or lower the signal
Summary of the method: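 Read-out is tubulin fluorescence intensity from high-content imaging of HepG2 cells, with nuclei identified by Hoechst 33342. Treatment lasts 72 h at 0.39–200 uM, and curves are fitted bidirectionally against the DMSO negative control.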

[13] = APR_HepG2_P-H2AX_24hr: Apredica 24-hour HepG2 Assay for H2AX Phosphorylation (AID 2282920); settings: high-content imaging, actives raise or lower the signal
Summary of the method: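 HepG2, 24 hr, cpd 0.39–200 uM (10 conc, duplicate), DMSO 0.5% v/v final. Fix 3.7% formaldehyde, Triton X-100 permeabilize, anti-phospho-H2A.x 1:200 + Hoechst 2 ug/mL. Imaged, bidirectional fit vs DMSO.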

[14] = APR_HepG2_StressKinase_24hr: Apredica 24-hour HepG2 Assay for Stress Kinase (AID 2282922); settings: HepG2 stress kinase (phospho-c-Jun) imaging, actives raise or lower the signal
Summary of the method: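 HepG2, 24 hr dosing, 0.39–200 uM in duplicate, 0.5% DMSO; formaldehyde fix (3.7%), 0.5% Triton X-100; anti-phospho-c-Jun + Cy3 secondary, Hoechst counterstain; ArrayScan imaging; bidirectional curve fit vs DMSO baseline.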

[15] = APR_HepG2_p53Act_72hr: Apredica 72-hour HepG2 Assay for p53 Activation (AID 2282923); settings: high-content imaging, actives raise or lower the signal;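 note: average cellular p53 protein immunofluorescence intensity in HepG2 cells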
Summary of the method: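 Cells were dosed for 72 hr with compounds at 0.39–200 uM in duplicate (final DMSO 0.5% v/v), then fixed in 3.7% formaldehyde, permeabilized with Triton X-100 and immunostained for p53 (Cy5) with Hoechst 33342 nuclear counterstain.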

[16] = APR_HepG2_MitoMass_72hr: Apredica 72-hour HepG2 Assay for Mitochondrial Mass (AID 2282924); settings: high-content imaging, actives raise or lower the signal;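 note: MitoTracker Red CMXRos stain intensity per cell imaged as mitochondrial mass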
Summary of the method: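 HepG2, 72 hr cmpd, 10 conc 0.39–200 uM in dup, DMSO 0.5% v/v. MitoTracker Red CMXRos 250 nM 30 min pre-fix; formaldehyde 3.7% fix 30 min RT. HCS imaging, gain/loss fit vs DMSO.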

[17] = APR_HepG2_MitoMass_24hr: Apredica 24-hour HepG2 Assay for Mitochondrial Mass (AID 2282912); settings: high-content imaging, actives raise or lower the signal
Summary of the method: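 Human HepG2 liver cells were exposed for 24 hr to compounds at 0.39–200 uM (duplicates, 0.5% v/v DMSO final). They were stained live with 250 nM MitoTracker Red CMXRos for 30 min, fixed in 3.7% formaldehyde, and imaged by HCS fluorescence; signals were fitted bidirectionally against DMSO.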

[18] = APR_HepG2_StressKinase_72hr: Apredica 72-hour HepG2 Assay for Stress Kinase (AID 2282921); settings: HepG2 stress kinase (phospho-c-Jun) imaging, actives raise or lower the signal
Summary of the method: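 Cells were exposed for 72 h to ten concentrations (0.39–200 uM, duplicate) at 0.5% v/v DMSO final, then fixed with 3.7% formaldehyde, permeabilized and immunostained for phospho-c-Jun (Cy3 secondary) with Hoechst nuclear counterstain.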

[19] = APR_HepG2_MitoticArrest_72hr: Apredica 72-hour HepG2 Assay for Mitotic Arrest (AID 2282918); settings: high-content imaging, actives raise or lower the signal
Summary of the method: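 Read-out is phospho-histone H3 immunofluorescence with Hoechst nuclear segmentation, imaged at 20x. Human HepG2 liver cells received ten concentrations (0.39–200 uM, final DMSO 0.5% v/v) for 72 hr before fixation. Gain or loss of signal was fitted relative to DMSO.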

Measured: AC50

CCCCC[C@H](O)CC(=O)CCc1ccc(O)c(OC)c1
not listed: [17] | [18] | [19]
inactive: all other assays above

CCCCCCCC(=O)O
active: [6] 0.0327 µM
not listed: [19]
inactive: all other assays above

CC1=C(/C=C/C(C)=C/C=C/C(C)=C/C(=O)O)C(C)(C)CCC1
active: [1] 0.00133 µM | [3] 103 µM | [5] 109 µM | [6] 83.2 µM | [9] 62 µM | [13] 86.8 µM | [16] 79.9 µM
not listed: [15] | [17] | [18]
inactive: all other assays above

N#C[C@@H]1CC(F)(F)CN1C(=O)CNC1CC2CCC(C1)N2c1ncccn1 (stereo partly drawn)
active: [1] 4 µM
not listed: [15] | [17] | [18] | [19]
inactive: all other assays above

NC(=O)N1C(=O)C(C(=O)c2cc(Cl)cs2)c2cc(F)c(Cl)cc21 (stereo not drawn)
active: [3] 98.8 µM | [4] 75.3 µM | [5] 84.7 µM | [7] 105 µM | [8] 96.9 µM | [9] 62.7 µM | [10] 64.7 µM | [19] 47.7 µM | [12] 39.2 µM | [13] 99.8 µM | [16] 54.4 µM
inactive: [1] | [2] | [6] | [11] | [14]

COCC(C)O (stereo not drawn)
active: [6] 0.0477 µM
not listed: [15] | [17] | [18] | [19]
inactive: all other assays above

O=C(OCCOCCOC(=O)c1ccccc1)c1ccccc1
not listed: [17] | [19]
inactive: all other assays above
